# High-throughput results (PubChem)
# VCAM1 TNFa inh: reduces TNF alpha induced VCAM1 expression in HUVEC. actives 0.48% (n = 95,000). HUVEC TNFa-induced VCAM-1 immunofluorescence, high-content imaging. inhibition, % at 2 µM. AID 802;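 active = inhibition above the batch mean plus 3 SD, with images confirmed as a hit by eye, cut at about 37% in these data; inconclusive = inhibition above that limit but hit not confirmed in images; inactive = inhibition not above that limit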;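 also: 0% = TNF-stimulated DMSO wells and 100% = unstimulated control wells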
# HUVEC tox TNFa: HUVEC cytotoxicity counter-screen, TNF alpha stimulated. cell count reduction, % at 2 µM. AID 848. HUVEC TNFalpha-stimulated, Hoechst cell count, imaging. actives 0.17% (n = 93,000);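 active = cell count reduction exceeding the screen mean by over 5 SD, scaled to untreated wells per plate, cut at about 78% in these data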;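 also: cells counted after 24 h of TNF alpha exposure following the 1 h pretreatment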
# NFkB transloc pot: enhances IL-1B driven NFkB nuclear translocation; HUVEC IL-1B NFkB p65 nuclear translocation imaging; activation, % at 2 µM; actives 0.3% (n = 94,000);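 active = activation above 40%, about the mean plus 3 SD, also judged a hit on visual image review; inconclusive = activation above 40% but not a hit on visual review; inactive = activation not above 40% and no visual hit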;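 also: percent activation is computed from the nuclear over cytoplasmic p65 intensity ratio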
# NFkB transloc inh: blocks IL-1B driven NFkB nuclear translocation in HUVEC cells; AID 796; HUVEC IL-1B NFkB p65 nuclear translocation imaging; actives 0.43% (n = 94,000); inhibition, % at 2 µM;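 active = inhibition above about 30% together with a positive call from visual inspection of the well image, limit read from the data; inconclusive = inhibition above a set limit but visual check negative; inactive = inhibition not above a set limit, visual check negative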;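 also: nuclear over cytoplasmic p65 intensity ratio measured by imaging; 0% = IL-1B stimulated DMSO wells and 100% = unstimulated DMSO wells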
# IL1B cytotox: toxic to HUVEC cells under IL-1B stimulation; HUVEC cell count loss, Hoechst imaging, IL-1B stimulated; cell count reduction, % at 2 µM; actives 0.41% (n = 94,000);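 active = cell count reduction more than 3 SD above the screen-wide mean, cut at about 70% in these data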;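 also: normalized per plate to untreated control cells as the no-loss baseline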
# E-sel TNF inh: TNF alpha driven E-selectin expression inhibition; HUVEC TNFa-induced E-selectin immunofluorescence, high content; inhibition, % at 2 µM; actives 0.71% (n = 120,000); AID 1246;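 active = inhibition above the batch mean plus 3 SD, and confirmed as a hit on visual image review, cut at about 43% in these data; inconclusive = passes the inhibition cutoff but fails visual image review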;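 also: 0% = TNF-stimulated DMSO wells and 100% = unstimulated control wells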
# The depositor's hits bear a star; u = inconclusive; x = no result shown. Sampled rows, rich in hits. Any-hit rate of the full collection: about 1.7%.
SMILES,VCAM1 TNFa inh,HUVEC tox TNFa,NFkB transloc pot,NFkB transloc inh,IL1B cytotox,E-sel TNF inh
O=C(Nc1cccc(C(F)(F)F)c1)C12CC3CC(CC(C3)C1)C2,37.0,-9.5,20.1,-20.1,-16.6,-2.4
Cc1cc(OCCCCCNCCO)cc(C)c1Cl,x,x,x,x,x,-31.4
O=C(Nc1nnc(C2CCCCC2)s1)c1cccs1,-6.1,-7.1,-8.8,8.8,18.5,6.4
O=C(NC(=S)Nc1ccccc1)c1csnn1,-1.2,-2.2,11.8,-11.8,22.5,-8.8
COc1ccccc1N1CCN(S(=O)(=O)c2ccc(Br)s2)CC1,9.6,-12.6,-8.0,8.0,-7.9,-3.1
c1ccc(Cn2nnc3c(Nc4ccc5c(c4)OCO5)nc(C4CC4)nc32)cc1,x,x,x,x,x,-7.0
O=C(N/N=C/c1ccc(C(F)(F)F)cc1)c1ccc(O)cc1,x,x,x,x,x,78.1*
Cc1ccc(-n2nc3c(c2NC(=O)c2ccc4c(c2)OCO4)CSC3)cc1,16.7,-2.6,-97.5,97.5*,93.2*,7.5
Cc1nc(-c2ccccc2)sc1C(=O)CSc1ccccc1,1.9,-14.8,-3.6,3.6,-16.4,-17.1
CCOc1ccc(-n2c(SCC(=O)Nc3nccs3)nc3c(c2=O)SCC3)cc1,x,x,x,x,x,-35.2
Cc1cc(NC(=O)CSCc2nc(-c3cccc(F)c3)oc2C)no1,-9.0,-0.4,-2.6,2.6,-7.4,x
Cc1ccc2[nH]c(=O)c(CN(Cc3ccccc3Cl)C(=O)N3CCOCC3)cc2c1,-12.0,-45.1,6.7,-6.7,-1.1,37.7
COc1cc(OC)cc(C(=O)N[C@@H](CCSC)c2nc3ccccc3[nH]2)c1,x,x,x,x,x,-16.7
CCOC(=O)c1[nH]c(C)c(C(=O)c2cc(F)ccc2F)c1C,83.1*,31.2,-12.0,12.0,4.5,-9.4
O=C(NCCc1csc(-c2cccnc2)n1)c1ccccc1,3.9,-22.8,10.9,-10.9,-11.6,1.6
CCOc1cccc(C(=O)NC(=S)Nc2ccc(N3CCCC3)cc2)c1,-2.1,-16.2,-1.9,1.9,11.3,53.4*
COc1ccc(OCC(=O)N/N=C2\CCc3ccccc32)cc1,-5.2,-29.0,-53.1,53.1*,3.0,12.8
COc1ccc(C(=O)Nc2ccccc2C(=O)NC(Cc2ccc(O)cc2)C(=O)NNC(=O)c2ccncc2)cc1 (stereo unspecified),x,x,x,x,x,1.8
Cc1noc(C)c1CSc1nc2ccccc2[nH]1,6.2,-20.8,-11.6,11.6,3.0,-3.2
CCOC(=O)c1ccc(NC(=O)Cn2nnc(-c3ccc(F)cc3)n2)cc1,x,x,x,x,x,-16.0
Cc1ccc(-c2nc(CSCC(=O)Nc3cc(C)on3)c(C)o2)cc1,38.3,88.9*,-16.4,16.4,18.5,x
O=C(COC(=O)/C=C/c1cccs1)Nc1cccc(S(=O)(=O)N2CCCC2)c1,x,x,x,x,x,25.5
CCn1cc(C(=O)C(F)(F)F)c2ccccc21,-11.6,9.3,-5.4,5.4,-23.6,4.5
Cc1nc2cc(NC(=O)Nc3cccc4ccccc34)ccc2n1C,x,x,x,x,x,-0.1
c1nc(NCCN2CCOCC2)c2c3c(sc2n1)CCCCC3,-13.7,-11.1,-13.8,13.8,-37.6,x
SMILES,VCAM1 TNFa inh,HUVEC tox TNFa,NFkB transloc pot,NFkB transloc inh,IL1B cytotox,E-sel TNF inh
CN(C)S(=O)(=O)c1cccc(C(=O)N2CCN(Cc3ccccc3)CC2)c1,5.4,-4.9,4.7,-4.7,15.9,2.5
CC(NC(=O)c1ccco1)c1cccc2ccccc12 (stereo unspecified),15.4,-1.9,-97.9,97.9*,77.9*,-0.7
CCOc1ccc(N2CC(C(=O)NCCCN3CCOCC3)CC2=O)cc1 (stereo unspecified),14.0,5.3,19.3,-19.3,-15.4,50.2*
Cn1c(CSc2nc3ccccc3n2C)nc2ccccc21,-4.1,7.5,-7.4,7.4,-2.2,-17.1
COC(=O)c1sccc1NC(=O)c1sccc1C,-6.6,-18.8,-15.9,15.9,94.1*,-11.3
O=C(c1ccccc1C(=O)N1CCN(c2ccccc2F)CC1)N1CCN(c2ccccc2F)CC1,x,x,x,x,x,-8.6
CCC1CCCCN1C(=O)c1sc2ncnc(N(CC)CC)c2c1C (stereo unspecified),x,x,x,x,x,0.9
COc1ccc2c(c1)CCc1c(C(=O)N3CCOCC3)noc1-2,-8.0,-22.3,3.4,-3.4,-18.0,38.4
O=C(Nc1ccccn1)NC12CC3CC(CC(C3)C1)C2,-7.5,-12.6,20.3,-20.3,-23.0,7.0
Cc1nc(Cl)c(C(=O)NC(=O)Nc2cccc(C(F)(F)F)c2)c(C)c1[N+](=O)[O-],0.0,-30.8,11.2,-11.2,-8.1,16.1
Cc1ccc(/C=c2\sc3n(c2=O)CN(c2cccc(Br)c2)CN=3)o1,-6.0,-15.2,8.4,-8.4,-4.6,61.7*
N=c1c2c(-c3ccccc3)c(-c3ccccc3)n(Cc3ccccc3)c2ncn1CCCn1ccnc1,72.6*,14.2,-2.1,2.1,1.8,-20.1
O=C1CC(C(=O)Nc2ccc(C(=O)N3CCOCC3)cc2)C2(CCCCC2)O1 (stereo unspecified),14.1,12.4,-1.3,1.3,90.0*,25.9
O=C(COC(=O)c1ccccc1F)c1ccc(-n2nncc2-c2ccco2)cc1,10.0,-2.7,41.6*,-41.6,-18.5,7.4
Cc1ccc(-c2nnc(-c3ccccc3)o2)cc1,31.7,0.8,-71.8,71.8*,9.7,11.2
Clc1cccc(CSc2nnc(-c3sccc3-n3cccc3)o2)c1,-3.4,-7.3,-2.3,2.3,12.3,81.5*
O=C1CC(c2cccc(Cl)c2)CC(O)=C1C=NCCCO (stereo unspecified),-1.3,-4.9,-9.5,9.5,-50.7,-15.5
Cc1ccc(CNC(=O)C(Cc2ccccc2)NS(=O)(=O)c2cccs2)cc1 (stereo unspecified),8.0,1.7,-32.9,32.9*,-4.3,2.9
O=C(NCc1ccccn1)NC12CC3CC(CC(C3)C1)C2,4.6,-4.7,-95.2,95.2*,89.3*,x
COc1ccc(C(CC(=O)c2ccccc2)S(=O)(=O)c2ccc(C)cc2)cc1 (stereo unspecified),17.7,-2.1,69.2*,-69.2,-16.9,-29.6
O=C(NCc1cccnc1)C1CCN(S(=O)(=O)c2cccs2)CC1,3.0,0.0,4.7,-4.7,-5.1,69.5*
CC(OC(=O)CCN1C(=O)c2cccc([N+](=O)[O-])c2C1=O)C(=O)Nc1cc(Cl)cc(Cl)c1 (stereo unspecified),x,x,x,x,x,95.0*
CCCn1c(=NC(=O)c2ccco2)c(C(=O)OCC)cc2c(=O)n3ccccc3nc21,-9.4,13.4,13.1,-13.1,-12.7,57.9*
NC1=CC(=O)c2cccc3cccc1c23,43.3*,4.5,5.8,-3.6,-7.6,x
CCOC(=O)c1ccc(NC(=O)Cn2nnc(-c3ccccc3)n2)cc1,88.2*,98.4*,3.9,-3.9,-7.7,x
COc1ccccc1N1CCN(C(=O)c2ccc(Br)s2)CC1,x,x,x,x,x,80.4*
Cc1ccc(N(C)C(=O)N2CCN(c3ccccn3)CC2)cc1,20.5,-14.8,66.7*,-66.7,45.5,x
Cc1csc(NC(=O)CSc2nnc(Cn3c(=O)sc4ccccc43)n2-c2ccccc2)n1,8.4,-5.5,11.2,-11.2,-7.4,x
CCCCN(C(=O)NC(=O)Nc1cccc(C)c1C)S(C)(=O)=O,90.2*,70.2,1.3,-1.3,19.5,x
